Measured values from PubChem BioAssay AID1159580 (chemical genetic matrix, 2015).
Screen size: about 5,500 compounds; about 2,000 (36%) were called active. Inconclusive results (about 18%) are left out. Cut-off read from the data, not from the text of the source: active = normalized growth mostly below about 0.91 (no sharp cut-off); inconclusive = no clear call, values can overlap the other calls; inactive = mostly above about 0.92. The list shows a part of the results.

Experiment: chemical genetic growth profiling, strain panel (AID 1159580);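 note: tested at 20 µM; growth read once vehicle control cultures reached saturation at 30 °C; 1 = growth at the plate median or of vehicle wells; lower values mean less growth of the strain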
Conditions: S. cerevisiae deletion strains, growth OD

Measured: normalized growth

CC(C(=O)O)[C@H]1CCC2C3CC=C4C[C@@H](O)CC[C@]4(C)C3CC[C@@]21C (some centres not stated)
active: locus YAL026C, strain drs2, stronger effect = lower value 0.627 | locus YDR137W, strain rgp1, stronger effect = lower value 0.562 | locus YDR195W, strain ref2 1.35 [resistant] | locus YDR392W, strain spt3, stronger effect = lower value 0.733 | locus YLR262C, strain YPT6 (second series), stronger effect = lower value 0.485 | locus YPL106C, strain sse1, stronger effect = lower value 1.26 [resistant]
inactive: locus YAL021C, strain ccr4, stronger effect = lower value 0.939 | locus YAL030W, strain snc1, stronger effect = lower value 1.03 | locus YBL061C, strain skt5, stronger effect = lower value 1.03 | locus YBR009C, strain hhf1, stronger effect = lower value 0.979 | locus YBR023C, strain chs3, stronger effect = lower value 1 | locus YBR171W, strain sec66, stronger effect = lower value 1.02 | locus YBR231C, strain swc5, stronger effect = lower value 1.04 | locus YBR279W, strain paf1, stronger effect = lower value 1.02 | locus YCL011C, strain gbp2, stronger effect = lower value 1.03 | locus YCL016C, strain dcc1, stronger effect = lower value 0.977 | locus YCL061C, strain MRC1, stronger effect = lower value 1 | locus YCL069W, strain vba3, stronger effect = lower value 1.03 | locus YCR088W, strain abp1, stronger effect = lower value 1.04 | locus YDL005C, strain med2, stronger effect = lower value 1.05 | locus YDL040C, strain nat1, stronger effect = lower value 1.04 | locus YDR001C, strain nth1, stronger effect = lower value 1.04 | locus YDR069C, strain doa4, stronger effect = lower value 0.988 | locus YDR159W, strain sac3, stronger effect = lower value 1.04 | locus YDR297W, strain sur2, stronger effect = lower value 1.02 | locus YDR334W, strain swr1, stronger effect = lower value 1.05 | locus YDR335W, strain msn5, stronger effect = lower value 1.02 | locus YEL003W, strain gim4, stronger effect = lower value 1.02 | locus YEL037C, strain rad23, stronger effect = lower value 1.03 | locus YEL061C, strain CIN8 (second series), stronger effect = lower value 1.05 | locus YER015W, strain faa2, stronger effect = lower value 1.01 | locus YER016W, strain bim1, stronger effect = lower value 1.04 | locus YER111C, strain swi4, stronger effect = lower value 1.02 | locus YER155C, strain BEM2 (second series), stronger effect = lower value 1.08 | locus YFR010W, strain ubp6, stronger effect = lower value 0.953 | locus YGL167C, strain pmr1, stronger effect = lower value 1.03 | locus YGL173C, strain kem1, stronger effect = lower value 0.981 | locus YGL227W, strain vid30, stronger effect = lower value 1.04 | locus YGL240W, strain doc1, stronger effect = lower value 1.03 | locus YGL253W, strain hxk2, stronger effect = lower value 0.989 | locus YHR013C, strain ard1, stronger effect = lower value 1.04 | locus YHR027C, strain rpn1, stronger effect = lower value 1.02 | locus YHR030C, strain SLT2, stronger effect = lower value 1.04 | locus YHR079C, strain IRE1, stronger effect = lower value 1.03 | locus YHR142W, strain chs7, stronger effect = lower value 0.967 | locus YJL092W, strain hpr5, stronger effect = lower value 1.02 | locus YJL095W, strain BCK1 (second series), stronger effect = lower value 1.03 | locus YJL095W, strain BCK1, stronger effect = lower value 1.02 | locus YJL115W, strain asf1, stronger effect = lower value 1.04 | locus YJL129C, strain trk1, stronger effect = lower value 1.03 | locus YJL154C, strain vps35, stronger effect = lower value 1.04 | locus YJL164C, strain tpk1, stronger effect = lower value 0.973 | locus YJL166W, strain qcr8, stronger effect = lower value 0.97 | locus YJL187C, strain SWE1, stronger effect = lower value 1.01 | locus YJR066W, strain TOR1, stronger effect = lower value 0.98 | locus YKL160W, strain elf1, stronger effect = lower value 1 | locus YKR026C, strain gcn3, stronger effect = lower value 1.04 | locus YKR091W, strain srl3, stronger effect = lower value 1.05 | locus YLL001W, strain dnm1, stronger effect = lower value 1.01 | locus YLL026W, stronger effect = lower value 1.03 | locus YLL041C, strain sdh2, stronger effect = lower value 1.03 | locus YLR027C, strain aat2, stronger effect = lower value 1.01 | locus YLR113W, strain HOG1, stronger effect = lower value 1.06 | locus YLR221C, strain rsa3, stronger effect = lower value 0.996 | locus YLR258W, strain gsy2, stronger effect = lower value 1.02 | locus YLR320W, strain mms22, stronger effect = lower value 0.919 | locus YLR342W, strain FKS1, stronger effect = lower value 1.03 | locus YLR357W, strain rsc2, stronger effect = lower value 1.1 | locus YLR370C, strain arc18, stronger effect = lower value 1.01 | locus YLR384C, strain iki3, stronger effect = lower value 1.04 | locus YML120C, strain ndi1, stronger effect = lower value 1.01 | locus YMR058W, strain fet3, stronger effect = lower value 1 | locus YMR125W, strain sto1, stronger effect = lower value 1.03 | locus YMR129W, stronger effect = lower value 1.03 | locus YMR205C, strain PFK2, stronger effect = lower value 1.02 | locus YMR231W, strain pep5, stronger effect = lower value 1.02 | locus YNL071W, strain lat1, stronger effect = lower value 0.989 | locus YNL183C, strain NPR1, stronger effect = lower value 0.971 | locus YNL209W, strain ssb2, stronger effect = lower value 1.03 | locus YNL248C, strain rpa49, stronger effect = lower value 0.963 | locus YNL322C, strain KRE1 (second series), stronger effect = lower value 1.06 | locus YNR049C, strain mso1, stronger effect = lower value 1.05 | locus YOR001W, strain rrp6, stronger effect = lower value 0.997 | locus YOR070C, strain gyp1, stronger effect = lower value 0.962 | locus YOR080W, strain dia2, stronger effect = lower value 1.03 | locus YOR083W, strain WHI5, stronger effect = lower value 0.983 | locus YOR106W, strain vam3, stronger effect = lower value 1.01 | locus YOR231W, strain MKK1, stronger effect = lower value 1.06 | locus YOR265W, strain rbl2, stronger effect = lower value 1.02 | locus YOR270C, strain vph1, stronger effect = lower value 0.961 | locus YOR290C, strain snf2, stronger effect = lower value 0.995 | locus YPL051W, strain arl3, stronger effect = lower value 0.963 | locus YPL078C, strain atp4, stronger effect = lower value 1 | locus YPL240C, strain hsp82, stronger effect = lower value 1.04 | locus YPL256C, strain CLN2, stronger effect = lower value 1.06

CC(=O)[C@H]1CCC2C3CC=C4C[C@@H](OS(=O)(=O)O)CC[C@]4(C)C3CC[C@@]21C (some centres not stated)
inactive: locus YAL040C, strain CLN3, stronger effect = lower value 0.959 | locus YCL061C, strain MRC1 (second series), stronger effect = lower value 0.981 | locus YDR363W, strain ESC2, stronger effect = lower value 1.01 | locus YER002W, strain NOP16, stronger effect = lower value 0.979 | locus YMR263W, strain SAP30, stronger effect = lower value 0.978 | locus YMR307W, strain GAS1, stronger effect = lower value 0.997 | locus YNL175C, strain NOP13, stronger effect = lower value 0.988 | locus YNL197C, strain WHI3, stronger effect = lower value 1 | locus YNL224C, strain SQS1, stronger effect = lower value 0.984 | locus YNL322C, strain KRE1, stronger effect = lower value 0.964 | locus YOR083W, strain WHI5 (second series), stronger effect = lower value 0.975 | locus YPL241C, strain CIN2, stronger effect = lower value 0.984
